Source: PubChem BioAssay (Tox21)
Inconclusive results are not listed. Activity calls are given as the source filed them. Calls follow the shape of the full dose curve.

Experiments:
[1] = target: Acetylcholinesterase (Homo sapiens) (UniProt P22303); experiment: Acetylcholinesterase (AChE) small molecule antagonists: colormetric cell-based qHTS assay (AID 1347395); also: nearly all actives have a fitted effect of over 30% in size
How it was run: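 Colorimetric read-out: DTNB detects thiocholine released when cellular AChE in SH-SY5Y cells hydrolyses acetylthiocholine. Cells attached overnight, received compound for 30 min at 37 C, then substrate mix for 90 min at 37 C.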

[2] = target: Acetylcholinesterase (Homo sapiens) (UniProt P22303); experiment: Acetylcholinesterase (AChE) small molecule antagonists: enzyme-based qHTS assay (AID 1347397); conditions: Potency: AChE enzyme activity inhibition; outcome: AChE enzyme activity inhibition; also: nearly all actives have a fitted effect of over 55% in size
How it was run: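 Recombinant human AChE (50 mU/mL) preincubated with compound 30 min at room temperature; acetylthiocholine plus DTNB then added, and thiocholine formation read colorimetrically after 10 min at room temperature. DMSO served as vehicle control.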

[3] = target: Acetylcholinesterase (Homo sapiens) (UniProt P22303); experiment: Acetylcholinesterase (AChE) small molecule antagonists: fluorescence cell-based qHTS assay (AID 1347398); conditions: Potency: AChE activity; outcome: AChE activity; also: nearly all actives have a fitted effect of over 50% in size
How it was run: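 SH-SY5Y cells (2000/well), attached overnight, incubated with compound 30 min at 37 C. Acetylthiocholine plus Thiolite Green then added for 40 min at room temperature. Thiocholine fluorescence (Ex/Em 490/520 nm) reports cellular AChE activity.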

[4] = target: Acetylcholinesterase (Homo sapiens) (UniProt P22303); experiment: Acetylcholinesterase (AChE) small molecule antagonists: enzyme-based qHTS assay with human liver microsomes (AID 1347399); conditions: Potency: qHTS inhibition; outcome: qHTS inhibition; also: nearly all actives have a fitted effect of over 60% in size
How it was run: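 Recombinant human AChE (50 mU/mL in the enzyme mix) and human liver microsomes (0.25 mg/mL final) were preincubated with compound and NADPH (0.25 mg/mL final) for 30 min at 37 C. Acetylthiocholine/DTNB was then added; thiocholine was read colorimetrically after 10 min at room temperature.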

Measured: Potency

Chain of Acetylcholinesterase (Homo sapiens) (P22303 whole entry, looked up): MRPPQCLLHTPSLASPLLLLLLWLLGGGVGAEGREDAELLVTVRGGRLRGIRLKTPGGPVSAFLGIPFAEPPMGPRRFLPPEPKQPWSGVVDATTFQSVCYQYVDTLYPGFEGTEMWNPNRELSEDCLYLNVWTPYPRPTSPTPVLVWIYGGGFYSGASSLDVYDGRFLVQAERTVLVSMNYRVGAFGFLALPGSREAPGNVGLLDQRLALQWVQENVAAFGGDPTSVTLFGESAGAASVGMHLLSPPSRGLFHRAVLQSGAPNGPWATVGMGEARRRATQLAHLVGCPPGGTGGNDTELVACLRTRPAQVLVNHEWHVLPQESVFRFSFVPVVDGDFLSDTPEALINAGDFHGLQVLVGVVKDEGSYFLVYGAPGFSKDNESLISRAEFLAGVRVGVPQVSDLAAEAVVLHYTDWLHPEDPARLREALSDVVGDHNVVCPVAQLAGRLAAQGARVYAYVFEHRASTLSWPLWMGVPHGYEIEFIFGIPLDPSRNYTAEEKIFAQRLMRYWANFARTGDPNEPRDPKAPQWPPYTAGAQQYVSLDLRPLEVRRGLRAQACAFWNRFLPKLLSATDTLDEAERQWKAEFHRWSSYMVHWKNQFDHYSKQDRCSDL

Cc1occc(=O)c1OC(=O)C(C)C
inactive: all assays above

CC(C)CC(O)CC(C)C
inactive: all assays above

CCc1ccc(C)nc1
inactive: all assays above

Cc1onc(-c2c(Cl)cccc2Cl)c1C(=O)N[C@@H]1C(=O)N2[C@@H]1SC(C)(C)[C@@H]2C(=O)O
inactive: all assays above

CC(C)(C)NCCNC(C)(C)C
inactive: all assays above

COC(=O)/C=C/C(C)=C\C=C\C(C)=C\C=C\C=C(C)\C=C\C=C(C)\C=C\C(=O)O
inactive: all assays above

CCC(C=O)CC
inactive: all assays above

O=S1(=O)CCCC1
inactive: all assays above

CCC(C)(C)C1CCC(=O)CC1
inactive: all assays above

CC/C=C\CCOC(C)=O
inactive: all assays above

CCCC(=O)OC/C=C(\C)CCC=C(C)C
inactive: all assays above

C=C(C)C(=O)OCC
inactive: all assays above

CCC(O)C(C)(C)C (stereo not given)
inactive: all assays above

CCOc1ccc(NC(=O)OC(C)C)cc1OCC
inactive: all assays above

CC(C)C(=O)OCCc1ccccc1
inactive: all assays above

CC1COc2c(N3CCN(C)CC3)c(F)cc3c(=O)c(C(=O)O)cn1c23 (stereo not given)
inactive: all assays above

C=C(C)C(=O)OC1CC(C)CC(C)(C)C1 (stereo not given)
inactive: all assays above

C=CCn1c(=O)n(CC=C)c(=O)n(CC=C)c1=O
inactive: all assays above

NS(=O)(=O)Cc1noc2ccccc12
inactive: all assays above

Cc1c(N=C=O)cccc1N=C=O
inactive: all assays above

CCCCCCCCCC[N+](C)(C)[O-]
inactive: all assays above

CC(=O)CCC1=C(C)CCCC1(C)C
inactive: all assays above

Cc1cccc(C)c1NC(=O)CN(CC(=O)O)CC(=O)O
inactive: all assays above

CC(=O)OCC(=O)[C@@]1(O)[C@H](OC(C)=O)C[C@H]2[C@@H]3CCC4=CC(=O)C=C[C@]4(C)[C@@]3(F)[C@@H](O)C[C@@]21C
inactive: all assays above

NC(=O)c1ccccc1
inactive: all assays above

CC1=CCCC(C)(C)C12CCC(C)O2 (stereo not given)
inactive: all assays above

Cc1ccc(/C=N/n2c(-c3ccccc3)csc2=S)cc1
inactive: all assays above

CCCC(=O)OCCc1ccccc1
inactive: all assays above

C[C@@H]1C[C@H]2[C@@H]3CCC4=CC(=O)C=C[C@]4(C)[C@@]3(F)[C@@H](O)C[C@]2(C)[C@@]1(O)C(=O)CO
inactive: all assays above

CC1=NN(c2ccc(S(=O)(=O)O)cc2)C(=O)C1N=Nc1ccccc1 (stereo not given)
inactive: all assays above

CC(=O)OCCC(C)CC(C)(C)C (stereo not given)
inactive: all assays above

COC(=O)CCC(=O)O
inactive: all assays above

c1csc(SSc2cccs2)c1
inactive: all assays above

NC(=O)c1ccc(N)cc1
inactive: all assays above

CCOC(=O)[C@@H](C)Oc1ccc(Oc2nc3ccc(Cl)cc3o2)cc1
inactive: all assays above

CCC(OCCCOC)OC(C)=O (stereo not given)
inactive: all assays above

O=C(Nc1ccc([N+](=O)[O-])cc1)Nc1ccc([N+](=O)[O-])cc1 (tested in a mixture with another compound)
inactive: all assays above

COc1cnc(NS(=O)(=O)c2ccc(N)cc2)nc1
inactive: all assays above

CCCC(C)C(O)CC (stereo not given)
inactive: all assays above

CC(=O)N(CC(=O)N(C)C)c1ccccc1
inactive: all assays above
